Screening data as filed in PubChem.
Sampled rows, rich in hits. Any-hit rate of the full collection: about 1.1%.
HDAC3 inh = human HDAC3 inhibition. actives 0.15% (n = 320,000). O15379. AID 2718. inhibition, % at 8.3 µM. recombinant HDAC3, fluorogenic peptide/trypsin coupled, fluorescence; in the data active = inhibition above about 26%, passing the limit was not always enough
Casp6 inh = blocks human caspase-6 cleavage activity. actives 0.53% (n = 350,000). P55212. inhibition, % at 12.5 µM. purified caspase-6, Z-VEID-R110 cleavage fluorescence;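 active = mean inhibition across replicates at least about 35%, with every replicate also reaching that limit, limit read from the data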;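 note: 0% = median of neutral control wells and 100% = no fluorescence left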
Target sequence (P55212 24-179 limits assumed): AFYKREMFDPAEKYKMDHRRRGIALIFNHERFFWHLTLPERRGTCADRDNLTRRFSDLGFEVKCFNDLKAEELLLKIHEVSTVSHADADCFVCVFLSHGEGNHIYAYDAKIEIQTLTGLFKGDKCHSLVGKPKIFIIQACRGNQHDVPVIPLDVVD
Target sequence (P55212 194-293 limits assumed): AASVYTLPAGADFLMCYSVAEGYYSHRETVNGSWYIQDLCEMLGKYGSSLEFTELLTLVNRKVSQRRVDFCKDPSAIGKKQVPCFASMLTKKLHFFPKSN
Glyco luc inh = N-linked glycosylation inhibition; reporter increase, % at 12.5 µM; D54 ERlucT glycosylation luciferase reporter, 24 h; percent of 100 nM tunicamycin response; AID 588692; actives 0.23% (n = 360,000);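 active = mean luciferase reporter signal, scaled so untreated is 0 and the glycosylation-blocking control 100, at or above a set limit in every replicate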;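 note: luciferase carries N-glycosylation sites so blocking glycosylation raises the light; 0% = median of neutral control wells and 100% = median of 100 nM tunicamycin wells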
Keap1-Nrf2 PPI = inhibitors of human Keap1-Nrf2 protein-protein interaction. inhibition, % at 9.4 µM. Keap1 Kelch-Nrf2 peptide fluorescence polarization, 1536-well. Q14145. AID 504523. actives 0.15% (n = 340,000); in the data active = inhibition above about 12%;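 note: human Keap1 Kelch domain with fluorescein labeled Nrf2 9mer peptide probe; 0% = neutral control wells and 100% = peptide positive control; higher means more block of Keap1 binding to Nrf2 peptide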
NSD2 inh = NSD2 (human) methyltransferase inhibition; O96028; NSD2 peptide methylation, AlphaScreen, 120 min; actives 0.54% (n = 310,000); AID 743445; inhibition, % at 12.5 µM; in the data active = inhibition above about 50%
C-LANA FP = inhibitors of KSHV LANA C-terminal domain DNA binding; MBP-C-LANA/FAM-LBS DNA binding, fluorescence polarization; inhibition, % at 9 µM; actives 0.078% (n = 340,000);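 active = highest replicate inhibition at or above 60% at 9 µM, even if other replicates fall short; inactive = all replicates below 60% inhibition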;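 note: 0% = neutral control wells and 100% = 4 µM acridine orange control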
Starred values were filed as active, the others as inactive; . = no result given; ! = a repeat was not active.

SMILES | HDAC3 inh | Casp6 inh | Glyco luc inh | Keap1-Nrf2 PPI | NSD2 inh | C-LANA FP
NC(=O)/C(=C/c1ccco1)C(N)=S | 15 | 35* | 0 | -2 | 1 | 9
CCn1c2ccccc2c2cc(NC(=O)COC(=O)c3cccc(S(=O)(=O)NC)c3)ccc21 | -2 | 2 | 24 | -2 | -2 | 1
Brc1ccc(C2=Nn3c(nnc3-c3n[nH]c4c3CCC4)SC2)cc1 | 8 | . | 42* | 1 | . | 0
O=C(NCc1ccccc1)C(c1ccccc1)N(Cc1ccccc1)C(=O)Cc1ccccc1 (stereo unspecified) | . | -2 | . | . | . | .
Cc1ccc(C(=O)n2cnnc2N)cc1 | 44* | . | 2 | -1 | -1 | 0
C[C@H](CO)N1C[C@H](C)[C@H](CN(C)Cc2ccc3c(c2)OCO3)Oc2ccc(NS(=O)(=O)c3cccs3)cc2C1=O | . | 0 | . | . | . | .
CC1(OC(=O)c2cccs2)C(=O)C=C2C=C(c3ccsc3)OC=C2C1=O (stereo unspecified) | 5 | . | . | . | . | .
CO[C@@H]1CN(C)C(=O)c2cc(NS(=O)(=O)c3ccc(Oc4ccccc4)cc3)ccc2OC[C@H](C)NC[C@H]1C | . | 0 | . | . | . | .
CCN(CC)S(=O)(=O)c1cccc(C(=O)OCC(=O)Nc2ccc3c(c2)c2ccccc2n3CC)c1 | 5 | -1 | 29* | -3 | 0 | -1
CC1=[N+](C)N(c2ccccc2)C(=O)C1N=C/C=C/c1ccccc1 (stereo unspecified) | 6 | 0 | -4 | -5 | 3 | 71*
O=C(c1ccccn1)N1C[C@H]2[C@@H](c3ccccc31)[C@@H](CO)N2C(=O)Nc1ccccc1F | . | 2 | . | . | . | .
C[C@H](O)C#Cc1cnc2c(c1)C(=O)N([C@@H](C)CO)C[C@@H](C)[C@H](CN(C)C(=O)CC1CC1)O2 | . | -1 | . | . | . | .
Cc1ccc(S(=O)(=O)N(C)C[C@H]2Oc3ccc(NS(=O)(=O)c4ccc(F)cc4)cc3CC(=O)N([C@@H](C)CO)C[C@H]2C)cc1 | . | 0 | . | . | . | .
O=C(N/N=C/c1coc2ccccc2c1=O)c1cc(Br)ccc1O | 1 | 43* | -1 | -3 | 4 | -1
N#CC1(C#N)COC23CCCCC2C1(C#N)C(=N)O3 (stereo unspecified) | -8 | . | 1 | 21* | 13 | 45
COC(=O)C[C@H]1C=C[C@H](NS(=O)(=O)c2ccccc2F)[C@@H](CO)O1 | . | 0 | . | . | . | .
CC(=O)N1CCN(c2ccc(N)cc2)CC1 | -1 | 36* | 2 | -6 | . | -3
Cc1ccc(S(=O)(=O)N(C)C[C@@H]2OCCCC[C@H](C)Oc3ccc(NS(=O)(=O)c4cccs4)cc3C(=O)N([C@@H](C)CO)C[C@@H]2C)cc1 | . | 1 | . | . | . | .
CN(CC(=O)Nc1ccc(F)c(F)c1F)C(=O)CCc1nc2sc3c(c2c(=O)[nH]1)CCCC3 | -4 | 42* | -1 | -7 | 1 | 1
Cc1cnc(C=NNC(N)=S)c2cccc(N)c12 | . | 66* | -2 | -5 | 37 | -1
COc1ccc(/C=C2\COc3ccccc3C2=O)cc1OC | 5 | . | 36* | 2 | 10 | -1
O=C(/C=C/c1ccco1)Oc1cccc2cccnc12 | 9 | 13 | 1 | 2 | -1 | 1
C[C@@H]1CN([C@@H](C)CO)C(=O)c2cccc(NC(=O)C3CC3)c2O[C@H]1CN(C)CC1CC1 | . | 0 | . | . | . | .
Cc1ccc(-c2ccc(/C=N/N=C3/NC(=O)C(CC(=O)O)S3)o2)c([N+](=O)[O-])c1 (stereo unspecified) | 12 | . | 4 | -2 | 5 | 0
Cc1ccccc1NC(=O)CC1SC(=O)N(c2ccccc2)C1=O (stereo unspecified) | 8 | . | -1 | 0 | 3 | 1
SMILES | HDAC3 inh | Casp6 inh | Glyco luc inh | Keap1-Nrf2 PPI | NSD2 inh | C-LANA FP
Cc1ccc(NS(=O)(=O)c2ccc(Br)s2)nc1 | 0 | 37* | 3 | 2 | 0 | -3
CCOC(=O)c1cc2[nH]c3ccccc3c2[n+](-c2ccc([N+](=O)[O-])cc2)c1N | 6 | . | 46* | -2 | 3 | 0
COc1ccc(S(=O)(=O)N(C)C[C@@H]2OCCCC[C@@H](C)Oc3ccc(NC(=O)Nc4c(C)noc4C)cc3C(=O)N([C@@H](C)CO)C[C@H]2C)cc1 | . | -1 | . | . | . | .
O=C1C(=Cc2cn(-c3ccccc3)nc2-c2ccc(OCc3ccccc3)cc2)SC(=S)N1CCS(=O)(=O)O | . | 75* | -1 | . | . | .
CC12CC3CC(C)(C1)CC(C(=O)NC1=NCCS1)(C3)C2 | -3 | . | -2 | 2 | -4 | -1
CC(NC(=O)C1CCN(S(=O)(=O)c2ccc3nc4c(c(C(=O)O)c3c2)CCCC4)CC1)c1ccccc1 (stereo unspecified) | -4 | 52* | 0 | -7 | -1 | 3
CCCCNC(=O)N1CCC(CCC(=O)N(C)Cc2ccccc2)CC1 | 7 | -1 | -1 | 0 | -4 | 1
CC(C)C[C@H](NC(=O)c1nc[nH]c1C(=O)NC1CCN(C(=O)OC(C)(C)C)CC1)C(=O)OCc1ccccc1 | 44* | 2 | 6 | 0 | . | -1
C[C@@H]1CN([C@H](C)CO)S(=O)(=O)c2ccc(-c3ccncc3)cc2O[C@@H]1CN(C)CC1CC1 | . | 1 | . | . | . | .
O=C1N[C@H]2CC=C[C@H]2N(Cc2cccs2)c2ccccc21 | . | 6 | 54* | 0 | . | -1
CCOc1ccc2[nH]c(C(=O)N/N=C/c3ccccc3OC)cc2c1 | 1 | -3 | 14 | -4 | -2 | 1
COCC#Cc1cnc2c(c1)C(=O)N([C@H](C)CO)C[C@@H](C)[C@H](CN(C)C(=O)c1cccc(F)c1)O2 | . | 2 | . | . | . | .
CC(C)C[C@H](NC(=O)c1[nH]cnc1C(=O)Nc1ccc(CNC(=O)OC(C)(C)C)cc1)C(=O)OC(C)(C)C | 52* | 2 | -3 | 1 | . | 2
COc1cc(F)ccc1-c1csc(C(NC(C)=O)c2cccc(F)c2)n1 (stereo unspecified) | . | -1 | 58* | . | 12 | .
Cc1noc(C)c1NC(=O)N(C)C[C@H]1Oc2c(NS(C)(=O)=O)cccc2C(=O)N([C@@H](C)CO)C[C@@H]1C | . | -3 | . | . | . | .
COC(=O)C1CCN(C(=O)c2cc(-c3ccco3)nc3ccccc23)CC1 | -88 | 58* | -1 | 3 | 4 | 3
CCCN1[C@@H]2Cn3c(cccc3=O)[C@H]1[C@@H](C(=O)NC1Cc3ccccc3C1)[C@@H]2CO | . | -2 | . | . | . | .
CN1/C(=C\C(=O)Nc2ccc(Cl)cc2)C(C)(C)c2ccccc21 | 5 | -2 | -2 | 0 | -3 | 1
O=S(=O)(c1cccc2cccnc12)N1CCN(c2ccc(F)cc2)CC1 | 2 | 42* | -1 | 0 | 0 | -1
CC(C)C#Cc1ccc([C@@H]2[C@H](CO)N3CCCCN(C(=O)c4ccc(F)cc4)C[C@@H]23)cc1 | . | 0 | . | . | . | .
Cc1cccc(C)c1-n1cccc1/C=C1\SC(=S)N(c2cccc(C(=O)O)c2)C1=O | 14 | 37* | 1 | -4 | 14 | 3
Cc1ccc(Nc2ncnc3sccc23)c(C)c1 | 5 | 99* | -5 | -2 | -2 | -2
Cc1ccc2occ(/C=N/NC(=O)c3ccc(O)cc3)c(=O)c2c1 | 82* | 2 | -6 | 3 | -5 | -2
C[C@@H]1CN([C@@H](C)CO)C(=O)c2cc(N(C)C)ccc2O[C@@H]1CN(C)C(=O)Nc1ccc(F)cc1 | . | -1 | . | . | . | .
COc1ccc(NC(=O)Nc2ccccc2F)c([N+](=O)[O-])c1 | 4 | 39* | -2 | -6 | -2 | 1
COc1ccc(CN(C)C[C@H]2OCCCC[C@@H](C)Oc3ccc(NC(=O)NC4CCCCC4)cc3C(=O)N([C@@H](C)CO)C[C@@H]2C)cc1 | . | 1 | . | . | . | .
